Screens as filed in PubChem BioAssay.
Shown are actives, neighbours in structure and some others; about 1.9% of the full set was active somewhere.
Vif imaging: inhibitors of HIV Vif; HEK293T cells, Vif self-association by quenched fluorescence, imaging, 24 h; inhibition, % at 7.49 µM; 340,000 compounds, 0.35% hits; AID 602346; in the data active = inhibition above about 50%, passing the limit was not always enough
CaV13 ICDI inh: Primary screen for inhibitors of IQ motif and Ca2+-dependent inactivation inhibitor domain binding in CACNA1D, Förster resonance energy transfer in living cells, …. HEK cells, CFP/YFP FRET ICDI-IQ, plate reader, 10 min; percent FRET-ratio fall versus neutral wells. inhibition, % at 12.3 µM. 340,000 compounds, 0.098% hits;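 active = mean replicate inhibition of at least 30% and at least 1% of replicates passing that level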;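 also: 0% = median of the neutral control wells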
NSD2 HMT inh: NSD2 (human) methyltransferase inhibition; inhibition, % at 12.5 µM; NSD2 peptide methylation, AlphaScreen, 120 min; O96028; AID 743445; 310,000 compounds, 0.54% hits; in the data active = inhibition above about 50%
Pemphigus Ab inh: blocks pemphigus antibody binding to human desmoglein-3. P32926. DSG3-coupled beads, scFv-anti-DSG3-GFP binding, flow cytometry; stronger effect = lower value. binding (percent of control), % at 10 µM. 310,000 compounds, 0.48% hits. AID 588358;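 active = binding more than 3 SD below its plate's average and above zero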
ATG4B inh: ATG4B (human) cysteine protease inhibition; inhibition, % at 8.33 µM; Q9Y4P1; ATG4B cleavage of LC3-PLA2, NBD-HPC fluorescence, 1 h; 340,000 compounds, 0.51% hits; in the data active = inhibition above about 40%
Glyco luc inh: blocks N-linked glycosylation in D54 reporter cells. D54 ERlucT glycosylation luciferase reporter, 24 h; percent of 100 nM tunicamycin response. 360,000 compounds, 0.23% hits. reporter increase, % at 12.5 µM;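 active = mean luciferase reporter signal, scaled so untreated is 0 and the glycosylation-blocking control 100, at or above a set limit in every replicate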;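 also: luciferase carries N-glycosylation sites so blocking glycosylation raises the light; 0% = median of neutral control wells and 100% = median of 100 nM tunicamycin wells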
The depositor's hits bear a star; . = no result given; + = active, no number.

SMILES	Vif imaging	CaV13 ICDI inh	NSD2 HMT inh	Pemphigus Ab inh	ATG4B inh	Glyco luc inh
NC(=O)c1sc2nc3c(c(-c4ccco4)c2c1N)CCCC3	-4.3	-6.9	5.2	98.4	13.1	-4.2
S=c1nc(Cc2ccc(Cl)cc2)[nH]c2ccccc12	-9.3	-4.5	1.4	95.0	1.9	2.1
CCn1c2ccccc2c(=O)c2ccccc21	-19.7	+	-9.7	106.8	6.9	-2.6
COc1cc2c(C(=O)NCc3ccc4c(c3)OCO4)cn(C)c(=O)c2cc1OC	-0.6	-3.7	-6.2	98.3	-5.6	0.0
CC(=O)Nc1ccc(-c2ccnc3c2CC(C(=O)NCc2ccccc2)O3)cc1 (stereo not drawn)	66.0*	-5.3	-5.6	.	.	15.7
CSc1ccccc1NC(=O)c1cc(S(=O)(=O)N(C)C)ccc1N1CCCC1	1.4	.	1.3	.	-1.4	0.2
Cc1cc(NC(=O)CSc2nc3c(sc4ccccc43)c(=O)n2CCCN2CCOCC2)n[nH]1	94.0*	-5.6	-3.2	100.0	1.2	12.5
O=C(/C=C/Sc1ccccc1)c1ccccc1	5.7	-8.9	.	119.4	-7.7	33.3*
C[n+]1c2n(c3ccccc31)N=C(c1ccc(Br)cc1)CS2	-9.2	-3.2	-29.3	100.1	3.8	37.2*
O=C(CNc1cccc2ccccc12)N/N=C/C(Br)=C/c1ccccc1	19.9	.	-1.8	88.2	-0.8	30.8*
Cc1c(Cl)cccc1NC(=S)N1CCN(c2ccc([N+](=O)[O-])cn2)CC1	13.3	-13.2	2.0	90.5*	-3.4	-0.4
O=C(Nc1ccc(F)cc1)C1CC(=O)n2c(nc3ccccc32)N1 (stereo not drawn)	-2.2	-15.0	0.8	97.7	-3.0	0.2
COc1cc(CN(C)CCc2ccccn2)cc(OC)c1OC	13.8	-4.2	0.1	100.2	-11.9	-7.7
CCN1/C(=C/C=C2/SC(=Nc3cccc4ncccc34)N(C)C2=O)Sc2ccccc21	2.9	0.9	0.8	111.4	1.4	1.9
C=CCn1c(SCC(=O)N2CCc3ccccc3C2)nc2sc(CC)cc2c1=O	-14.5	-3.1	-0.9	83.7	-0.3	1.2
Cc1ccc(C(=O)NC(=C(Cl)Cl)S(=O)(=O)c2ccc(Cl)cc2)cc1	9.8	-0.1	0.6	104.9	3.7	53.9*
O=C(NCc1ccc(F)cc1F)[C@@H]1CCCN1C(=O)[C@@H]1CCCN1C(=O)c1cccs1	.	-9.2	.	.	.	.
COc1ccccc1NC(=O)N(C1CCCC1)C1CCN(C(C)=O)CC1	.	-6.8	.	97.2	-3.7	-1.1
COc1ccc(/C(C)=N\NC(=O)c2ccc3c(c2)OCO3)cc1OC	.	-18.0	42.0	.	.	.
COc1cccc(-c2sc3ccc(OC)cc3c2-c2ccc(OCCN3CCOCC3)cc2)c1	3.7	-4.9	.	109.8	-4.7	-0.7
Oc1[nH]c2ccccc2c1N=NC(=S)NCC1CCCO1 (stereo not drawn)	-3.4	-5.0	-3.2	102.2	-1.2	-0.2
O=C1NC[C@H](Cc2ccccc2)N(C[C@H]2CCCN2C[C@H](Cc2ccccc2)N2C[C@H](Cc3ccc(O)cc3)N(CCc3ccccc3)C(=O)C2=O)C1=O	.	-6.5	.	105.0	.	37.0*
O=C(CSc1nc2nn(-c3ccccc3)c(=O)c-2c2n1CCCCC2)Nc1ccc(F)c(F)c1	-1.5	-5.5	-1.1	-12.1*	-3.4	-0.1
COc1ccc(NC(=O)c2ccc3c(c2)C(=O)N(Cc2ccncc2)C3=O)cc1S(N)(=O)=O	4.9	-3.1	-1.4	69.4*	17.0	1.9
COCCn1c(=NC(=O)CCS(=O)(=O)c2ccccc2)sc2cc(C(=O)OC)ccc21	9.0	-1.4	.	-9.8*	-3.0	-1.0
SMILES	Vif imaging	CaV13 ICDI inh	NSD2 HMT inh	Pemphigus Ab inh	ATG4B inh	Glyco luc inh
CCCC(=O)Nc1ccc(Oc2ccc(NC(=O)CCC)cc2)cc1	-12.0	-5.2	-2.5	55.4*	-9.5	0.4
COc1ccc(OCC(=O)Nc2ccc(S(=O)(=O)Nc3cc(C)on3)cc2)cc1	1.3	.	1.7	102.2	3.4	-0.2
Fc1ccc(-c2n[nH]c(=S)c3ccccc23)cc1	52.2*	-2.2	-1.6	100.3	-7.0	-4.0
CC1CCN(Cc2c(C(=O)N/N=C/c3cc(Br)ccc3O)nnn2-c2nonc2N)CC1	52.5*	-4.0	6.3	101.5	-0.2	-6.2
CC(=O)NC(CCS(C)(=O)=O)C(=O)Nc1nc(C)cs1 (stereo not drawn)	-2.9	-4.4	.	81.2*	6.7	2.0
O=C(OCC(=O)C12CC3CC(CC(C3)C1)C2)c1ccccc1O	12.3	-1.8	.	69.9*	2.6	-1.3
